39 compounds from PubChem BioAssay AID1259240 (Keith Lab, Institute of Cancer Science, University of …, 2017) can be followed below.

The structures appear in SMILES notation. Calls of active or inactive are those of the source. Cut-off read from the data, not from the text of the source: active = fold change mostly below about -2 (no sharp cut-off); inactive = mostly above about -1.8.

The experiment in a line: modulation of TERT promoter-driven luciferase – cell-based, luciferase reporter, human, primary screen (AID 1259240). Conditions: A2780 TERT promoter luciferase reporter, 16 h; at 20 µM, fold versus average of vehicle-only wells. For orientation: Reporter assays use an easily measured gene product as a stand-in for the process of interest.
`COc1ccc2c(c1)OC13CCCCC1C2C(C(=O)c1ccccc1)C(=O)N3` (centres undefined): the fold change was -2.84 (active).

`CC(=O)C(Sc1nc(C)nc2c1c(=O)n(C)c(=O)n2C)C(C)=O`: the fold change is 1.87 (inactive).

For `c1ccc2nc3c(nc2c1)Nn1cnnc1S3`, the fold change was -1.42 (inactive).

`COCCn1c(SCC(=O)NCC2CCCO2)nnc1-c1c[nH]c2ccccc12` (centres undefined): the compound was classed as inactive.

`Clc1ccc(CNc2ccc3nncn3n2)cc1`: the fold change was -1.3 (inactive).

In the case of `CN(CC(=O)NC(C)(C)C)S(=O)(=O)c1ccc2c(c1)c(=O)n(C)c(=O)n2C`, the fold change is -1.36 (inactive).

As for `CCc1ccc2[nH]cc(S(=O)(=O)c3ccc(F)cc3)c(=O)c2c1`, the fold change is -1.48 (inactive).

Regarding `CCOc1ccc2[nH]c(C)c(CN3CC4(C)CC3CC(C)(C)C4)c(=O)c2c1` (centres undefined), the fold change is -1.96 (inactive).

With `COc1cc2nc(CN3C(=O)c4ccccc4C3=O)oc(=O)c2cc1OC`, the fold change is -2.87 (active).

With `Cc1cc(NC(=O)CSc2nnc(Cn3c(=O)sc4ccccc43)n2-c2ccccc2)no1`, the fold change is 1.22 (inactive).

Regarding `CC(C)n1cnc2cc(NCc3ccccc3Cl)ccc21`, the fold change was -2.21 (active).

With `CCNc1nc(NCC)nc(C(=O)OCCO)n1`, the fold change was 1.24 (inactive).

Regarding `Cn1c(=O)c2c(SCC(=O)Nc3ccc([N+](=O)[O-])cc3)nc(-c3ccc(F)cc3)nc2n(C)c1=O`, the fold change is 1.08 (inactive).

For the compound `Cc1nc2c3ccccc3n3c(CCCC(=O)NCc4ccccn4)nnc3n2n1`, the fold change is -1.25 (inactive).

Regarding `Cc1cc(C)n2c(NC(C)C)c(-c3ccc(C)o3)nc2n1`, the fold change is 1.2 (inactive).

For `CCOC(=O)c1cc2cc(Cl)ccc2oc1=O`, the fold change is 1.32 (inactive).

With `C=CCOc1cccc(C2c3c(oc4ccccc4c3=O)C(=O)N2c2nc(C)c(C(C)=O)s2)c1` (centres undefined), the fold change is 1.02 (inactive).

On to `COC(=O)CSc1nnc2sc3ccccc3n12`, for which the fold change was -1.32 (inactive).

For the compound `O=C(Nc1ccc2nc3n(c(=O)c2c1)CCCCC3)C(=O)N1CCOCC1`, the fold change is 1.01 (inactive).

In the case of `CC1CCCC(NC(=O)CN(C)S(=O)(=O)c2ccc3c(c2)CCC(=O)N3)C1C` (centres undefined), the fold change is -1.68 (inactive).

Regarding `COc1ccc(-c2nc3s/c(=C\c4cccc(Cl)c4)c(=O)n3n2)cc1OC`, the fold change is -1.08 (inactive).

Regarding `CCOc1cccc2cc(S(=O)(=O)c3ccc(C(C)(C)C)cc3)c(=O)oc12`, the fold change is -1.2 (inactive).

As to `CCC(Sc1nnc(-c2c[nH]c3ccccc23)n1CCOC)C(=O)OC` (centres undefined), the result was inactive.

`CC1CCC[C@@H](C)N1C(=O)Cc1ccc(NC2=NC3CS(=O)(=O)CC3S2)cc1` (some centres undefined): the fold change is -1.64 (inactive).

In the case of `CCc1cccc2c1NC(=O)C2(O)CC(=O)c1cccs1` (centres undefined), the fold change is 1.14 (inactive).

With `Cc1cccc(CNc2nc(N)n(-c3ccccc3)n2)c1`, the fold change was 1.27 (inactive).

Take `CCOC(=O)C1CCCN(c2c(N3CC(C)CC(C)C3)c(=O)c2=O)C1` (centres undefined): the fold change is -1.11 (inactive).

For `CCc1nc(N)c(C#N)c(-c2cccnc2)c1C`, the fold change is -2.52 (active).

For `COCCn1c(SCC(=O)Nc2cc(C)on2)nc2c(c1=O)SC(C)C2` (centres undefined), the fold change is -1.21 (inactive).

As for `COc1ccc(Nc2c(-c3cccc(O)c3)nc3ncccn23)cc1`, the fold change is 1.03 (inactive).

With `COC(=O)c1nc2n(n1)C(c1cccc(Br)c1)C1=C(CCCC1=O)N2` (centres undefined), the result was inactive.

As to `CC(C)C(NS(=O)(=O)c1cccc2nsnc12)C(=O)N1CCCCC1` (centres undefined), the fold change was 1.43 (inactive).

Regarding `Cc1sc2nc3ccc(N4CCCC4)nn3c(=O)c2c1C`, the fold change was -1.02 (inactive).

`COc1cc(Nc2nc3ccccc3n3cnnc23)cc(OC)c1OC`: the fold change is 1.1 (inactive).

With `CCOC(=O)CNC(=O)CSc1nc(C)nc2c1c(=O)n(C)c(=O)n2C`, the fold change was 1.49 (inactive).

Take `COc1ccccc1N1CCN(S(=O)(=O)c2cccc3cccnc23)CC1`: the fold change was -1.29 (inactive).

With `Cc1c(NC(=O)c2cc(C3CC3)on2)c(=O)n(-c2ccccc2)n1C`, the fold change is -1.33 (inactive).

On to `Cc1nc(SCc2cccc(C(F)(F)F)c2)c2c(=O)n(C)c(=O)n(C)c2n1`, for which the fold change was 1.26 (inactive).

Turning to `CCc1nccn1S(=O)(=O)c1ccc(OC)c(OC)c1`, the fold change was -2.54 (active).
